Results reported in PubChem BioAssay.
Activity calls are given as the source filed them. Unless noted, how the calls were made is not given here.

How the values were obtained:
[1] = compounds binding Alexa647 anti-His antibody – biochemical, small-molecule microarray, 635 nm fluorescence, artefact control for SMM control protein annotation, primary screen (AID 1128); conditions: higher = more signal;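 further: score merges feature fluorescence with signal-to-noise for each printed compound spot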
[2] = test system: Human papillomavirus type 1a E7 protein (residues 1-88); assay: HPV1a E7 small-molecule binders, primary screen, biochemical, small-molecule microarray, residues 1-88, 635 nm (AID 1129); conditions: small-molecule microarray binding, fluorescence 635 nm; higher = more signal
[3] = molecular target: Focal adhesion kinase 1 (Homo sapiens) (UniProt Q05397); assay: PTK2 protein binding on printed compound slides – biochemical, small-molecule microarray, 635/667 nm fluorescence, BSA, DTT, primary screen (AID 1130); conditions: 635 nm fluorescence, higher = more signal;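 further: composite of spot emission at 667 nm and signal to noise over triplicate slides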
[4] = test system: Fibrinogen (Alexa647-labelled); assay: Alexa647-fibrinogen binding to printed small molecules – biochemical, small-molecule microarray, 635/667 nm fluorescence, artefact control for SMM control-protein annotation, profiling panel (AID 1131); conditions: fibrinogen-A647 binding fluorescence, higher = more signal;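 further: z-score merges 667 nm fluorescence with per-spot signal-to-noise over triplicate slides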
[5] = molecular target: Follistatin (Homo sapiens) (UniProt P19883); assay: FST protein binding to printed compounds – biochemical, small-molecule microarray, 635/667 nm fluorescence, primary screen (AID 1132); conditions: 635 nm fluorescence, higher = more signal
[6] = molecular target: Fibroblast growth factor 2 (Homo sapiens) (UniProt P09038); assay: basic fibroblast growth factor binding to printed compounds – biochemical, small-molecule microarray, 635/667 nm fluorescence, primary screen (AID 1133); conditions: FGF2, fluorescence 635/667, higher = more signal
[7] = JC-1 mitochondrial potential readout, lung cancer cells – cell-based, A549, JC-1 fluorescence, basal, 24 h, 100 nL, profiling panel (AID 1138); conditions: higher = more signal;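 further: A549 lung adenocarcinoma cells under basal conditions with no added stimulus; test concentration not given here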
[8] = test system: Lefty1; assay: Lefty1 protein binding to printed compounds – biochemical, small-molecule microarray, 635/667 nm fluorescence, primary screen (AID 1139); conditions: fluorescence 635/667, higher = more signal
[9] = test system: wheat germ agglutinin (Triticum aestivum), Alexa647-labelled; assay: Alexa647-WGA lectin binding to printed small molecules – biochemical, small-molecule microarray, 635/667 nm fluorescence, artefact control for SMM control-protein annotation, profiling panel (AID 1140); conditions: WGA-A647 binding, 635 nm fluorescence, higher = more signal;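 further: score merges 667 nm feature emission with signal to noise over triplicate slides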
[10] = molecular target: Luciferin 4-monooxygenase (Photinus pyralis) (UniProt P08659); assay: inhibition of purified Photinus pyralis luciferase – biochemical, luminescence, purified enzyme, 2006 set, primary screen (AID 1141); conditions: purified firefly luciferase, SteadyGlo luminescence, 30 min; higher = more signal, called active from +8 up or from −8 down;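 further: cell-free assay with purified firefly luciferase at 100 ng per well in PBS; test concentration not given here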
[11] = test system: Wnt5a (protein binding on small-molecule microarray); assay: small molecules binding Wnt5a protein – biophysical, small-molecule microarray, 635/667 nm fluorescence, primary screen (AID 1142); conditions: 635 nm fluorescence, higher = more signal;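 further: fluorescence read at 667 nm with signal to noise per printed feature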
[12] = ATP-based viability of Huh7 replicon cells – cell-based, CellTiter-Glo luminescence, basal, 48 h, cytotoxicity control for HCV replication inhibitor project, primary screen (AID 1143); conditions: higher = more signal, called active from +8 up or from −8 down;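 further: Huh7 hepatoma cells carrying a hepatitis C replication reporter with no stimulus; test concentration not given here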
[13] = Pseudomonas biofilm growth suppression – PAO1 strain, BacTiter-Glo luminescence, LB-PBS, primary screen (AID 1144); conditions: P. aeruginosa PAO1 biofilm, 12 h, higher = more signal
[14] = basal CRE-LacZ reporter activity in PC12 – cell-based, unstimulated, primary screen (AID 1145); conditions: no forskolin, luminescence, 4.5 h, higher = more signal, called active from +8 up or from −8 down
[15] = forskolin-driven CRE-LacZ activity in PC12 – cell-based, CRE-LacZ reporter, forskolin-stimulated, primary screen (AID 1146); conditions: luminescence, 4.5 h, higher = more signal, called active from +8 up or from −8 down;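 further: PC12 cells with 6xCRE LacZ reporter stimulated by forskolin 10 µM; beta-galactosidase reporter signal reflecting CREB driven transcription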
[16] = molecular target: Streptavidin (Streptomyces avidinii) (UniProt P22629); assay: compounds binding control protein streptavidin – biophysical, small-molecule microarray, 635/667 nm fluorescence, artefact control for SMM compound annotation, primary screen (AID 1147); conditions: higher = more signal;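 further: signal reflects streptavidin binding to arrayed compounds as a control protein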
[17] = probe aInhba binding on compound microarray – biochemical, small-molecule microarray, 635/667 nm fluorescence, primary screen (AID 1148); conditions: higher = more signal;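 further: score merges 667nm spot fluorescence with signal-to-noise for antibody binding to printed compounds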
[18] = molecular target: Torsin-1A (Homo sapiens) (UniProt O14656); assay: TOR1A wild-type binding on microarray – cell lysate, small-molecule microarray, lysate, 635/667 nm, primary screen (AID 1149); conditions: COS7 hTOR1A-WT lysate, 635 nm fluorescence, higher = more signal
[19] = molecular target: Torsin-1A (Homo sapiens) (UniProt O14656); assay: torsin A mutant lysate binding on microarrays – cell lysate, small-molecule microarray, COS7 lysate, 635/667 nm fluorescence, primary screen (AID 1150); conditions: COS7 hTOR1A mutant lysate, 635 nm fluorescence, higher = more signal;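 further: score pools 667 nm emission and signal to noise measuring lysate protein binding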
[20] = test system: Sonic hedgehog protein (Shh); assay: Sonic hedgehog microarray binding compounds – biochemical, small-molecule microarray, 635/667 nm fluorescence, primary screen (AID 1151); conditions: 635 nm fluorescence, higher = more signal;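 further: Shh protein binding to compounds spotted on small-molecule microarray slides; score combines spot fluorescence intensity with signal-to-noise across triplicate slides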

Sequence of Torsin-1A (Homo sapiens) (O14656 whole entry, looked up): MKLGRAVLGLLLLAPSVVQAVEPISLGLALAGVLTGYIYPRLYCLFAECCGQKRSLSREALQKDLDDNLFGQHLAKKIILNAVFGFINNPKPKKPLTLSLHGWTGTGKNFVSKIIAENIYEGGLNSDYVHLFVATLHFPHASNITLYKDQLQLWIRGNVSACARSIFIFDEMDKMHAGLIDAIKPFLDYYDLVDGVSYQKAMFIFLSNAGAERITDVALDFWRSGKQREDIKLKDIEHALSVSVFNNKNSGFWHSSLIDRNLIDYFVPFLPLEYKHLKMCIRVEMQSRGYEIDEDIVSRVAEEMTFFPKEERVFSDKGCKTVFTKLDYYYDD
Sequence of Follistatin (Homo sapiens) (P19883 whole entry, looked up): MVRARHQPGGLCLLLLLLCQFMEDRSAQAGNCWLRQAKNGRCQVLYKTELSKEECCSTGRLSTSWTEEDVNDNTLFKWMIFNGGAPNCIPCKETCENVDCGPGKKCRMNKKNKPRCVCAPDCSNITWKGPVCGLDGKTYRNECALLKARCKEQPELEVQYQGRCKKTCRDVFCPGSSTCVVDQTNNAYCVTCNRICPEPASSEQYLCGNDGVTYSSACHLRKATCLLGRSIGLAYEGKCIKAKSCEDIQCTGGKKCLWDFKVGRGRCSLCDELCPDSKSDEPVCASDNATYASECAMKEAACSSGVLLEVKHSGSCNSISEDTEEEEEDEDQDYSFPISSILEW
Sequence of Streptavidin (Streptomyces avidinii) (P22629 whole entry, looked up): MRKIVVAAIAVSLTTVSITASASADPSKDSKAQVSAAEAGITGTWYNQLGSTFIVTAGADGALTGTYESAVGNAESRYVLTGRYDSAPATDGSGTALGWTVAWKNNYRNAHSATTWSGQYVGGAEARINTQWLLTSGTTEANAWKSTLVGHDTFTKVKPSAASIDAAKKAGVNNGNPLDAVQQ
Sequence of Luciferin 4-monooxygenase (Photinus pyralis) (P08659 whole entry, looked up): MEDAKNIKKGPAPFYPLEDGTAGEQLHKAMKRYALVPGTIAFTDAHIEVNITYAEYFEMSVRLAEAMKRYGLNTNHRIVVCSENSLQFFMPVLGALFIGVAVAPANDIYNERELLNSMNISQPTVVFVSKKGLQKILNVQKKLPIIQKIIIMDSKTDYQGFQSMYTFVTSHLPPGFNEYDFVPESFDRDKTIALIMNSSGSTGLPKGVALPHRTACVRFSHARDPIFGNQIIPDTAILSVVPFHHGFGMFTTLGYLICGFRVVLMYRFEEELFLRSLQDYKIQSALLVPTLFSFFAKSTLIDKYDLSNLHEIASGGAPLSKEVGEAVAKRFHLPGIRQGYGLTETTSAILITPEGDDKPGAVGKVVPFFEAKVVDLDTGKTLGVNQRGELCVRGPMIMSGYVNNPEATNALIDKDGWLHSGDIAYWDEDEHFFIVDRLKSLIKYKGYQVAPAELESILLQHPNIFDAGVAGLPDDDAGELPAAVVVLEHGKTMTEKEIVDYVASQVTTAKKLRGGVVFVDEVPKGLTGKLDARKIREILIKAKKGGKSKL
Sequence of Fibroblast growth factor 2 (Homo sapiens) (P09038 whole entry, looked up): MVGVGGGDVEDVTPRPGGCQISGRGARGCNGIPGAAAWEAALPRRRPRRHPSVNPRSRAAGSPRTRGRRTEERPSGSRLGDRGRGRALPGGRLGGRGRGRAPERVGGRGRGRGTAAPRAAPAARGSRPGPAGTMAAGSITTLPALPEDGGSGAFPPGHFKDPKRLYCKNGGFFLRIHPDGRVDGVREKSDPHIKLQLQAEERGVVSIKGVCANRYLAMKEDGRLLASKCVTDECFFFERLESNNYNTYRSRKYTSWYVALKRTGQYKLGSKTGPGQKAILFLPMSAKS
Sequence of Focal adhesion kinase 1 (Homo sapiens) (Q05397 whole entry, looked up): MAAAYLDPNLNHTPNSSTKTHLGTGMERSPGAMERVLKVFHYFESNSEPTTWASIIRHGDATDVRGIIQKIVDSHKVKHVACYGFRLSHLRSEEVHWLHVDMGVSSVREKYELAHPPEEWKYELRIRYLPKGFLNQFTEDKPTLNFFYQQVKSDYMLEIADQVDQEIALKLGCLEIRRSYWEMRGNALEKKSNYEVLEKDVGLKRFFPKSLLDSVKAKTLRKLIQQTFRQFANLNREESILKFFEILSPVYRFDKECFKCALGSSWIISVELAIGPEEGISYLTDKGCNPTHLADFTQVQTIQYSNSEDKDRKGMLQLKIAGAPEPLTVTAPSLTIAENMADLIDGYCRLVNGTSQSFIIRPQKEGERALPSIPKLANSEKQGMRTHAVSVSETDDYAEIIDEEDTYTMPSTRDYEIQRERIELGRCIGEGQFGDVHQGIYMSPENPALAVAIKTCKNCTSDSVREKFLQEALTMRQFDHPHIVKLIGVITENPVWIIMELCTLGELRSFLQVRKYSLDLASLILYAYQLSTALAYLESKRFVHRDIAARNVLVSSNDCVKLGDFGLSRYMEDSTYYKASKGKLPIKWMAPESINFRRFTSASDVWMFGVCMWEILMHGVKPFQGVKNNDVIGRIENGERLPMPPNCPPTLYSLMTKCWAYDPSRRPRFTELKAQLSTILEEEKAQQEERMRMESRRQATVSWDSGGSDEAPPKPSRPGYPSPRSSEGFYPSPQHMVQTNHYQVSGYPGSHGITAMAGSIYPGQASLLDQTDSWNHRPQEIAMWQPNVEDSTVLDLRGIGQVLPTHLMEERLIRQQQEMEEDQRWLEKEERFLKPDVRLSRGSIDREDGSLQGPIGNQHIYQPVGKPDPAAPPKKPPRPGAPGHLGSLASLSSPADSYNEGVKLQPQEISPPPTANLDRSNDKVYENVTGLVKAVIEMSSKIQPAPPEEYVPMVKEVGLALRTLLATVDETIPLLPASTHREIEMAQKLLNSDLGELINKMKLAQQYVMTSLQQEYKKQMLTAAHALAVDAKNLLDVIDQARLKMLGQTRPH

Compound	composite z-score [1]	composite z-score [2]	composite z-score [3]	composite z-score [4]	composite z-score [5]	composite z-score [6]	z-score [7]	composite z-score [8]	composite z-score [9]	z-score [10]	composite z-score [11]	z-score [12]	z-score [13]	z-score [14]	z-score [15]	composite z-score [16]	composite z-score [17]	composite z-score [18]	composite z-score [19]	composite z-score [20]
CCOC(=O)C1=CCC(c2cc3ccccc3[nH]2)N(S(=O)(=O)c2ccccc2[N+](=O)[O-])C1 (stereo not given)	0.584	1.2	0.501	0.0547	0.574	-0.103	1.05	0.306	0.896	-0.0781 (inactive)	0.379	-5.05 (inactive)	-0.295 (inactive)	-0.172 (inactive)	-0.0943 (inactive)	-0.141	-0.101	0.0459	0.609	-0.312
[N-]=[N+]=NCc1ccccc1C[C@@]1(C(=O)O)N=C(c2ccc(OCCCO)cc2)O[C@@H]1c1ccccc1CN=[N+]=[N-]	0.705	1.17	-0.0333	0.989	1.02	0.679	-0.253	0.594	0.51	-0.593 (inactive)	0.561	-1.96 (inactive)	-0.595 (inactive)	-0.996 (inactive)	-1.4 (inactive)	0.465	0.353	1.28	0.171	0.447
Cc1ccc(S(=O)(=O)N2[C@@H](c3ccccc3)C(C(=O)O)=CC[C@H]2c2ccc(C#N)cc2)cc1	1.58	1.31	0.447	0.992	0.0793	-0.413	-1.38	-0.388	1.05	0.654 (inactive)	0.111	-0.478 (inactive)	-0.236 (inactive)	-0.275 (inactive)	-0.551 (inactive)	0.0546	-0.148	0.834	2.1	-0.133
C#CCN([C@H](/C=C/C1CC1)[C@@H](O)Cc1ccccc1)[C@@H](Cc1ccccc1)C(=O)OC	0.482	-0.517	-0.113	-0.408	0.794	-0.182	3.47	0.683	-0.34	0.778 (inactive)	-0.48	-2.91 (inactive)	-0.669 (inactive)	3.21 (inactive)	-0.765 (inactive)	0.483	0.0013	0.0515	-0.409	1.08
C=CCN1C(=O)[C@]2(O[C@H](CCO)[C@@H]([Si](C)(C)c3ccc(OC)cc3)[C@@H]2C)c2ccccc21	0.0171	0.745	-0.0378	0.641	-0.862	-0.14	-1.83	0.058	0.134	-0.43 (inactive)	-0.381	-8 (inactive)	-0.566 (inactive)	19.5 (active)	-3.3 (inactive)	-0.652	-0.209	-0.958	-0.0259	-1.12
CCCCN1CC=CC23O[C@@H]4C=CCOC(=O)[C@@H]4[C@H]2C(=O)N(CCO)[C@@H]3C1=O (stereo not given in full)	-0.211	-0.629	-0.681	-0.717	-1.06	-1.39	0.0309	-1.45	-1.29	0.0308 (inactive)	-0.477	-0.238 (inactive)	1.1 (inactive)	0.0605 (inactive)	0.113 (inactive)	-0.94	0.059	0.0805	-0.243	-0.858
O=C1c2ccccc2[C@](Cc2ccccc2I)(C(=O)O)[C@H](c2ccc(CO)cc2)N1Cc1ccccc1	0.729	0.0602	2.7	0.303	-0.584	-0.42	0.068	-0.827	0.471	-0.443 (inactive)	0.303	-2.39 (inactive)	-0.718 (inactive)	0.0548 (inactive)	0.131 (inactive)	0.201	0.0627	0.363	0.0706	-0.282
COCCOC(=O)N1C(=O)[C@@]2(c3ccccc31)[C@H](c1ccc(OCCO)cc1)N1[C@H](c3ccccc3)[C@H](c3ccccc3)OC(=O)[C@H]1[C@@H]2C(=O)N1CCN(c2ncccn2)CC1	0.46	1.2	0.929	0.869	1.43	1.69	-1.03	1.37	1.04	-0.135 (inactive)	0.453	-2 (inactive)	-0.266 (inactive)	0.22 (inactive)	4.01 (inactive)	0.826	0.134	0.819	0.794	1.86
[N-]=[N+]=NCc1ccccc1C[C@]1(C(=O)O)COC(c2ccc(OCCCO)cc2)=N1	-0.615	-1.13	-0.217	-2.49	-0.21	-0.855	-0.103	-0.212	-0.0491	-0.536 (inactive)	-0.333	0.432 (inactive)	0.475 (inactive)	-0.426 (inactive)	-0.916 (inactive)	-0.878	-0.13	0.861	0.0486	-1.03
O=C1O[C@@H](c2ccccc2)[C@@H](c2ccccc2)N2[C@@H](c3ccc(O)cc3)[C@]3(C(=O)Nc4ccc(C#CC5=CCCCC5)cc43)[C@@H](C(=O)N3CCCCCCC3)[C@H]12	1.22	1.06	0.277	0.836	1.4	1.19	1.26	1.29	1.32	-3.18 (inactive)	0.0888	-4.91 (inactive)	-0.815 (inactive)	0.155 (inactive)	-0.782 (inactive)	1.1	1.04	1.12	0.772	1.95
COc1cccc(OC)c1C(=O)O[C@H]1[C@@H]2OC(=O)[C@H](Cc3cccc(Br)c3)C/C=C/C[C@@H](Cc3cccc(Br)c3)C(=O)O[C@H]2[C@@H](OC)O[C@@H]1CO	0.267	1.1	0.573	0.383	1.38	1.28	1.27	0.742	0.0452	-0.21 (inactive)	0.125	-1.74 (inactive)	-0.0318 (inactive)	-0.467 (inactive)	-0.201 (inactive)	-0.114	-0.128	-0.0031	0.529	1.23
C[C@H]1C2[C@H](Cc3ccccc3)NC(=O)[C@]23C(=O)NCC(=O)N2CCC[C@H]2C(=O)NC/C=C\C/C=C/C3[C@@H]2O[C@]12C (stereo not given in full)	-0.151	-0.0402	-0.258	-0.454	0.278	1.1	0.546	0.0393	-0.121	-1.25 (inactive)	0.0076	0.493 (inactive)	0.716 (inactive)	0.495 (inactive)	-0.294 (inactive)	-0.744	-0.018	-0.266	-0.618	1.2
